PubChem BioAssay AID504692 (The Scripps Research Institute Molecular Screening Center, 2011)
Hit rate of the full screen: of about 340,000 compounds, about 2,000 (0.59%) were called active. The full list was thinned out, with actives kept by preference. A number with no mark means an inactive call. Cut-off read from the data, not from the text of the source: active = activation mostly above about 9.5% (no sharp cut-off); inactive = mostly below about 7.6%.

molecular target: 5-hydroxytryptamine receptor 5A (Homo sapiens) (UniProt P47898); experiment: HTR5A agonists in luminescence cell assay, primary screen, counter-screen for OPRM1-OPRD1 heterodimer agonist project, full-deck HTS (AID 504692); details: cell-based, at 9.3 µM, hits give high values;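 note: 0% = cells with vehicle only and 100% = reference agonist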
Sequence (P47898 whole entry, looked up): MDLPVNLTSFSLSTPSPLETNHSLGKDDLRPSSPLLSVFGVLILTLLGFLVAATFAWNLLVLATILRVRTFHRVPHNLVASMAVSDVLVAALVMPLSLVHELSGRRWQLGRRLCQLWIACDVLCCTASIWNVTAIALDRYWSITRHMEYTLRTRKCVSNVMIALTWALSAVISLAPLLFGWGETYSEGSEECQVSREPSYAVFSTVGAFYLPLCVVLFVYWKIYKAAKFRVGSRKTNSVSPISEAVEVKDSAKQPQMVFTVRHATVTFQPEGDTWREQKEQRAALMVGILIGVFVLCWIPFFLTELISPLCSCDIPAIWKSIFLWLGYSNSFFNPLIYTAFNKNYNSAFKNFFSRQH

| SMILES | activation |
| --- | --- |
| Nn1c(SCC(=O)Nc2nccs2)nnc1-c1ccco1 | 2.08% |
| CCOC(=O)c1c(-c2cccc(C)c2)csc1NC(=O)c1c(-c2ccccc2)noc1C | -1.55% |
| Cc1ccc2c(c1)C(c1ccccc1)N(C(=O)c1ccc(F)cc1)CC(=O)N2 (stereo unspecified) | -1.42% |
| O=C(CNCc1cccs1)Nc1cc(S(=O)(=O)N2CCCC2)ccc1Cl | -2.05% |
| Cc1ccc(/C([O-])=C(/C(=S)NCc2ccco2)[n+]2ccccc2)cc1[N+](=O)[O-] | 0.24% |
| O=C(c1ccc(OC2CCN(C(=O)c3cccnc3)CC2)cc1)N1CCCCCC1 | 2.41% |
| O=C(OC12CC3CC(CC(C3)C1)C2)c1ccc(NCc2cc(O)ccc2O)cc1 | 21.4% (active) |
| CCCCCCCCn1c2c(c(=N)c3c1CCC3)CCCC2 | 12.5% (active) |
| Cc1noc(C)c1S(=O)(=O)N(CC(=O)NCc1ccc(Cl)cc1)c1ccc2c(c1)OCO2 | 1.78% |
| N=c1c2c3c(sc2ncn1CCCN1CCOCC1)CCCCC3 | 6.44% |
| O=C(/C=C/c1cccc(C(F)(F)F)c1)N1CCN(c2ccccn2)CC1 | 10.6% (active) |
| CC1=C(C)CC2C(=O)N(c3cccc4ccccc34)C(=O)C2C1 (stereo unspecified) | 1.96% |
| COc1cccc(OC)c1C(=O)N1CCN(Cc2cccnc2)CC1 | 3.95% |
| Cc1cccc(OC(=O)c2sc3ncn(C)c(=O)c3c2C)c1 | -4.42% |
| O=C1CC(Cc2ccc(Cl)cc2)C(=O)N1c1cc(Cl)ccn1 (stereo unspecified) | 5.44% |
| O=C(c1cccc([N+](=O)[O-])c1)N1CCN(Cc2ccccc2)CC1 | 5.31% |
| CCc1c(Nc2ccccc2Cl)nc(N)[nH]c1=O | -3.6% |
| COc1cc(OC)c(-n2cc(-c3ccc(Cl)cc3)[nH]c2=O)cc1Cl | 5.5% |
| Cn1nc(C(C)(C)C)c([N+](=O)[O-])c1C(N)=O | -3.65% |
| CCSc1nnc(-c2cc3c(s2)-c2ccccc2CC3)o1 | -1.94% |
| COc1ccc2oc(=O)cc(-c3cc4ccccc4o3)c2c1 | 10.7% (active) |
| O=C(NC1CC2CCCC(C1)N2C(=O)N1CCCCC1)C1CCCCC1 (stereo unspecified) | 2.7% |
| CCCCCc1ccc(-c2ccc(C(=O)O)cc2)nc1 | 4.14% |
| Cc1cc(C)c(C)c(S(=O)(=O)Nc2cccnc2)c1C | 13.8% (active) |
| Cc1ccc(S(=O)(=O)Nc2nc(CN3CCOCC3)nc3sc(C)c(C)c23)cc1 | 7.7% |
| Cc1cccc(C)c1NC(=O)Nc1ccccc1-n1ccnc1 | 2.52% |
